The sample as a whole holds a higher share of hits than the screen did.
Methyltransferases: Primary Screen for Target Class Profiling of Small Molecule Inhibitors of Methyltransferases; purified enzyme, MTase-Glo SAH luminescence; active compounds read low; calls only at 40 µM; hit rate 3.9% among 25,000; AID 1745853, 2022; call rule not given here
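Each enzyme was assayed with SAM and its substrate. SAH formation detected by MTase-Glo luminescence; single-point 40 uM screen[…].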
The depositor's hits bear a star; i = inactive; + = active, no number; ! = not confirmed by another sample. On the % scale 0 is the no-effect control and ±100 the full control effect.

SMILES	Methyltransferases
N=C(N)c1ccc(OCCCCCOc2ccc(C(=N)N)cc2)cc1 (tested in a mixture with another compound)	+
C[C@@H]1O[C@@H](O[C@H]2[C@@H]3C=CO[C@@H](O[C@@H]4O[C@H](CO)[C@@H](O)[C@H](O)[C@H]4O)[C@@H]3[C@@]3(CO)O[C@@H]23)[C@H](O)[C@H](OC(=O)/C=C/c2ccccc2)[C@H]1O	i
O=C(Nc1ccccc1)c1cc([N+](=O)[O-])ccc1Cl	i
COc1ccc2c(c1)OCC(C(=O)NCc1noc(-c3ccco3)n1)C2 (stereo unspecified)	i
C[C@@H]1O[C@@H](OC[C@H]2O[C@@H](OCCc3ccccc3)[C@H](O)[C@@H](O)[C@@H]2O)[C@H](O)[C@H](O)[C@H]1O	i
Fc1cccc(Nc2ncc(-c3cncnc3)c3c2OCC3)c1	i
CCc1cc2c(cc3n2CC(C)(C(=O)NC2CCCCCC2)N(CCCN(CC)CC)C3=O)s1 (stereo unspecified)	i
COc1ccc(CCN2C(=O)c3cc4oc(C)cc4n3CC2(C)C(=O)NC2CCCCC2)cc1OC (stereo unspecified)	+
CC1CCC2(C)C(CC(O)C(O)C23CO3)C1(C)CCC1=CC(=O)OC1O (stereo unspecified)	i
Nc1c(NC/C=C\COc2cc(CN3CCCCC3)ccn2)c(=O)c1=O	+
COc1ccc(Cl)cc1NC(=O)Cn1c(=O)oc2cc(S(=O)(=O)N3CCCC3)ccc21	i
Cc1ccc(NS(=O)(=O)c2ccc3c(c2)NC(=O)CC(=O)N3)c(C)c1	i
c1cc(N[C@@H]2CCNC2)nc(-c2cnc3ccc(-c4cn[nH]c4)cn23)c1	+
Cc1cnc(Nc2ccc(CN3CCOCC3)cc2)nc1Nc1cccc(S(=O)(=O)NC(C)(C)C)c1	+
O=C(c1ccc2c(=O)nc3c(-c4ccccc4)n[nH]n3c2c1)N1CCN(c2ccccc2F)CC1	i
OCC(O)c1cc2n(n1)CCN(Cc1ccccc1Cn1cccn1)C2 (stereo unspecified)	i
CC1=CC(=O)C(=C(C)C)CC2C(C)(O)CCC12O (stereo unspecified)	+
Cc1nc2c3ccccc3n3c(CCCC(=O)N4CCN(Cc5ccccc5)CC4)nnc3n2n1	i
Cc1ccc(C(C)C)c(O[C@@H]2O[C@H](CO)[C@@H](O)[C@H](O)[C@H]2O)c1	i
COc1ccc(N2CCN(C(=O)c3ccc(Nc4nc5ccccc5n5nnnc45)cc3)CC2)cc1	i
CC(=O)Nc1c2n(c3ccc(F)cc13)CC(C)(C(=O)NC1CCCCC1)N(Cc1ccco1)C2=O (stereo unspecified)	i
CCC(C)NC(=O)c1ccc2c(=O)nc3c(-c4cccc(F)c4)n[nH]n3c2c1 (stereo unspecified)	i
C=C1C(=O)OC2C1CCC1(C)C(O)CC=C(C)C21 (stereo unspecified)	+
CCC(NC(C)C)C(O)c1ccc(O)c(O)c1 (stereo unspecified)	i
O=C(NCCc1ccccc1)c1ccc2c(=O)[nH]c3c(C(=O)NCC4CCCO4)sc(=S)n3c2c1 (stereo unspecified)	+
SMILES	Methyltransferases
CCOC(=O)C1CCCN(c2nc3c(S(=O)(=O)c4ccc(Br)cc4)nnn3c3ccccc23)C1 (stereo unspecified)	i
CN(C)CCCNc1nc(CN2CCN(C(c3ccc(Cl)cc3)c3ccc(Cl)cc3)CC2)nc2ccccc12	+
CCC1c2ccc(C)n2CCN1C(=O)Nc1ccc(C)cc1 (stereo unspecified)	i
CCc1ccc(NC(=O)CSc2nnc3n(CCCOC(C)C)c(=O)c4ccccc4n23)cc1	i
COc1ccc(CN2C(=O)c3cc4sccc4n3CC2(C)C(=O)NC2CCCCCCC2)cc1 (stereo unspecified)	i
CC1=CC(=O)CC(C)(CO)C1(O)/C=C/C(C)O[C@@H]1O[C@H](CO)[C@@H](O)[C@H](O)[C@H]1O (stereo partly specified)	i
O=C(CCc1nnc2n(Cc3ccccc3Cl)c(=O)c3ccccc3n12)NCc1ccc(F)cc1	i
CCC(C)NC(=O)CSc1nnc2n(Cc3ccc(C)cc3)c(=O)c3ccccc3n12 (stereo unspecified)	i
CCOc1ccc(CN2C(=O)c3cc4ccccc4n3CC2(C)C(=O)NCc2ccccc2OC)cc1 (stereo unspecified)	i
C=C1C(O[C@@H]2O[C@H](CO)[C@@H](O)[C@H](O)[C@@H]2O)CC2C(C)(C)C(O)CCC2(C)C1CC/C(C)=C\CO (stereo partly specified)	+
C/C=C/c1ccc2c(c1)[C@@H](C)[C@H](c1ccc(O)cc1)O2	+
CC1(C(=O)NC2CCCC2)Cn2c(ccc2-c2ccco2)C(=O)N1Cc1ccc(Cl)cc1 (stereo unspecified)	i
Fc1ccc2c(c1)C1C=CCC1C(c1ccc(Cl)cc1)N2 (stereo unspecified)	i
COc1ccc(N2C(=O)c3cc(-c4cccs4)nn3CC2(C)C(=O)NC2CCCCCC2)cc1 (stereo unspecified)	i
Cc1ccc(N2C(=O)c3cc4occc4n3CC2(C)C(=O)NC2CCCCCCC2)cc1C (stereo unspecified)	i
COc1ccc(-n2c(=O)[nH]c3cccnc32)cc1OC	i
COc1ccc(CN2C(=O)c3cc(-c4ccccc4)nn3CC2(C)C(=O)NCc2ccccc2)c(OC)c1 (stereo unspecified)	i
CC1(C(=O)NC2CCCCCC2)Cn2c(cc3occc32)C(=O)N1c1ccc(Cl)cc1 (stereo unspecified)	i
O=C(CCCc1nnc2n3nc(-c4ccccc4)nc3c3ccccc3n12)NCCc1ccccc1	i
COc1cc(OC)c(NC(=O)N2CCn3cccc3C2Cc2ccccc2)cc1Cl (stereo unspecified)	i
COc1ccc(-c2cc3n(n2)CC(C)(C(=O)NCc2ccccc2)N(Cc2ccc(N(C)C)cc2)C3=O)cc1 (stereo unspecified)	i
CN1C(=O)c2cc(C(=O)N3CCN(c4ccccc4)CC3)nn2CC1(C)C(=O)NC1CCCCC1 (stereo unspecified)	i
O=C(CNC(=O)c1cccc(C(F)(F)F)c1)N[C@@H]1CCN(Cc2ccc(Cl)cc2)C1	i
CCC(=O)N1CCOc2c(cc(-c3ccc(OC)c(OC)c3)cc2OC[C@H]2CCCN(C)C2)C1	+!
COc1ccc(OC)c(-c2ccc(NC(=O)c3ccncc3F)cc2)c1	i
SMILES	Methyltransferases
CC(C)CNC(=O)c1ccc2c(=O)n(C(C)C)c3nn(Cc4cccc(Cl)c4)c(=O)n3c2c1	i
CCC(C)(O)C(O)C(=O)OCc1ccc(O[C@@H]2O[C@H](CO)[C@@H](O)[C@H](O)[C@H]2O)c(OC)c1 (stereo partly specified)	i
COCCCN1C(=O)c2ccc(-c3ccccc3)n2CC1(C)C(=O)NC1CCCCCC1 (stereo unspecified)	i
CN1CCc2c(c3ccccc3n2Cc2ccc(C(=O)NO)cc2)C1	+!
C=C1CC[C@@H](O)[C@]2(C)C[C@H]3OC(=O)C(=C)[C@H]3CC12 (stereo partly specified)	i
Clc1ccc(Cn2c(Cc3ccccc3)nc3ccccc32)cc1	+
Cc1nc2ccccc2n1CCNS(=O)(=O)c1ccc(Cl)cc1	i
CCCCN1C(=O)c2cc(C(=O)Nc3cc(C)ccc3C)nn2CC1(C)C(=O)NC1CCCC1 (stereo unspecified)	i
CCCCNC(=O)c1ncn2c1C(=O)N(C1CC1)C(C)(C(=O)NCc1ccc(OC)cc1)C2 (stereo unspecified)	i
COc1cc(C(C)=O)ccc1O[C@@H]1O[C@H](CO)[C@@H](O)[C@H](O)[C@H]1O	i
O=C(O)CCCc1c[nH]c2ccccc12	i
O=C(NC1CCN(Cc2ccccc2)CC1)C1CCCN(c2cnc3nccnc3c2)C1 (stereo unspecified)	i

Screens from PubChem.
